Screening data (PubChem)
This is a sample that favours compounds with a hit; in the whole collection about 5.9% have one here.
GLP-1R inv ag: inverse agonists of human GLP-1 receptor | P43220 | HEK293 GLP-1R CRE-luciferase, luminescence, 24 h; GLP-1R form is constitutively active | Potency, µM (top dose mostly 38.3 µM), for inactives: top-dose activity change, negative = inhibition, hits mostly inhibitors | 410,000 tested, 1.6% active | AID 624417; note: % is set by controls: 0 for no effect and ±100 for the full control effect; nearly all actives have a fitted effect of over 55% in size
Target sequence (P43220 whole entry, looked up): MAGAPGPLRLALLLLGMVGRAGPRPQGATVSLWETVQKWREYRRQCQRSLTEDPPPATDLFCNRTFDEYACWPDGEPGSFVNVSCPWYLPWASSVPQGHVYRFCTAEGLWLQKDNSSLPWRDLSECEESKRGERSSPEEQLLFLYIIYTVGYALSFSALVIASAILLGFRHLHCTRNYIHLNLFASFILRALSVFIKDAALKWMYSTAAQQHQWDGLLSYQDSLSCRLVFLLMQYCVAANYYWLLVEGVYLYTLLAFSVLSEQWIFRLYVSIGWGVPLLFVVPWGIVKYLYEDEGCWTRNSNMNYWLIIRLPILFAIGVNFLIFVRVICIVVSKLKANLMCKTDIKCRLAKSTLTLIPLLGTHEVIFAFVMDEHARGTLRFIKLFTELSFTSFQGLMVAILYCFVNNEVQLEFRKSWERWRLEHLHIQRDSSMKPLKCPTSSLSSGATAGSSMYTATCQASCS
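Using stably transfected HEK293 (constitutively active GLP-1R, cAMP-luciferase reporter), compounds were incubated 24 hr and luciferase measured by luminescence.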
GLP1R cytotox: cytotoxicity counter-screen for GLP-1 receptor inverse agonists. AID 624418. Potency, µM (titrated, usually from 38.3 µM), without a hit: at the highest dose activity change, negative = inhibition, most hits filed as inhibitors. 410,000 tested, 0.13% active. HEK293 cAMP-luciferase reporter cells, luminescence, 24 h;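 note: loss of luciferase light is scored as toxicity; % is set by controls: 0 for no effect and ±100 for the full control effect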
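Quantitative HTS format, 1536 wells, 200 cells/uL seeded. Compounds: 23 nL, 24 h, 37 °C. Detection: luciferase reagent, luminescence at 12 min RT; decreased signal taken as cytotoxic.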
VP16 counter: inhibits Gal4-VP16 luciferase reporter, ROR gamma counter-screen; Drosophila S2 Gal4-VP16 UAS-luciferase, luminescence, 20 h; Potency, µM (top dose mostly 53.6 µM), for the others: top-dose activity, negative = inhibition, actives largely listed as inhibitors; 310,000 tested, 3.5% active;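 note: Gal4-VP16 expression switched on by copper sulfate through the metallothionein promoter; % is set by controls: 0 for no effect and ±100 for the full control effect; nearly all actives have a fitted effect of over 50% in size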
RORg inh: ROR gamma (mouse) transcription inhibition | P51450 | Drosophila S2 Gal4-RORgamma UAS-luciferase reporter, 20 h | Potency, µM (titrated, usually from 53.6 µM), inactives show at the highest dose activity change, negative = inhibition, usual class: inhibitors | 310,000 tested, 5.4% active | AID 2551; note: % is set by controls: 0 for no effect and ±100 for the full control effect; nearly all actives have a fitted effect of over 60% in size
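Using a luciferase readout, inhibitors were identified by reduced reporter activity in Drosophila cells coexpressing a copper-inducible Gal4–ROR gamma fusion and UAS-driven Photinus luciferase, incubated 20 hr after 700 uM copper sulfate.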
GLP-1R agonist: activates the human GLP-1 receptor; P43220; HEK293 GLP-1R CRE-luciferase, luminescence, 4-6 h; cells express a hypersensitive GLP-1R form; Potency, µM (top dose mostly 45.6 µM), without a hit: top-dose activation, hits mostly activators; 380,000 tested, 0.007% active; AID 624172; note: % of control where 0% means no effect
The depositor's hits bear a star; ? = inconclusive; . = not tested or not shown; [ ] = dose if it differs, or a comment. Calls come from the whole dose curve; as a rule, active = well fitted curve in the direction sought with a large enough effect; inconclusive = small, poorly fitted or top-dose-only effect, or another doubt; inactive = no such curve, though single readings can be large; an effect the other way counts as inactive or inconclusive. Potency is the fitted concentration of half-maximal effect.

SMILES	GLP-1R inv ag	GLP1R cytotox	VP16 counter	RORg inh	GLP-1R agonist
Cc1nc(N2CCOCC2)c2nc(-c3ccccc3)n(CCCN3CCOCC3)c2n1	.	.	-1%	-17%	.
Cc1ccc(-n2ncc3c(NNC(=O)c4ccco4)ncnc32)cc1C	?	-23%	7.1µM*	3.5µM*	0%
Cc1cccc(OCCCCCn2ccnc2)c1	2%	-4%	9%	?	10%
Cc1cccc(OCCCC(=O)Nc2nccs2)c1C	-12%	-2%	-2%	3.2µM*	18%
CN(CC1CCCO1)S(=O)(=O)c1ccc(C(=O)Nc2nc(-c3ccccn3)cs2)cc1 (stereo not given)	?	?	11µM*	7.9µM*	-5%
COCCn1c(=O)c(C)nc2cnc(N3CCN(C)CC3)nc21	.	.	0%	-9%	.
COc1ccc(-c2nnc(NC(=O)c3ccc([N+](=O)[O-])o3)o2)c(OC)c1	-13%	-26%	6.3µM*	7.1µM*	-15%
CCC(C(=O)OCc1cc(=O)n2nc(C)sc2n1)c1ccccc1 (stereo not given)	8%	0%	.	.	.
O=C(NNc1ccccc1[N+](=O)[O-])Nc1ccccc1	0%	2%	2%	5%	-2%
COc1ccc(N(/N=C2\Sc3ccccc3C2=O)C(C)=O)cc1	28%	9%	19%	?	7%
N[C@H](Cn1ccc(=O)n(Cc2ccccc2C(=O)O)c1=O)C(=O)O	.	.	6%	7%	.
C=CCNC(=S)N/N=C1\CCS(=O)(=O)c2ccccc21	6%	2%	?	18µM*	-2%
CCOc1ccc(N=NC2C(=O)N(C(N)=S)N=C2C)cc1 (stereo not given)	?	?	0.35µM*	0.32µM*	-5%
COc1cccc(-c2csc(N3CCN(C(=O)Nc4ccccc4Cl)CC3)n2)c1	?	-9%	-5%	?	-2%
Cc1ccnc(NC(=O)c2cc3ccccc3oc2=O)c1	8%	0%	-27%	-36%	-10%
Cc1ccc(NC(=S)c2nc3ccccc3[nH]2)c(C)c1	?	-10%	?	14µM*	0%
CCC/C(C)=N/NC(=O)c1ccccc1O	13%	-9%	?	?	8%
Cc1ccc(Cl)cc1NC(=O)NCc1cccn1Cc1ccc(F)cc1	0%	-7%	.	.	.
Cc1noc(C)c1-c1nc(Nc2ccc(F)cc2)c2ccccc2n1	.	.	1%	19%	.
CC(Cc1cccs1)NC(=O)Nc1cccc(Cl)c1 (stereo not given)	11µM*	-2%	5%	32%	2%
CCn1ccnc1CN(C)C(=O)c1cc(COc2ccc(OC)c3ccccc23)on1	?	-13%	28µM*	-81%	10%
COc1ccccc1Sc1nc(-c2ccccn2)ncc1OC	?	?	?	7.9µM*	-5%
COc1cc(CCc2ccccc2)c(C(=O)O)c(O)c1CC=C(C)C	10µM*	-11%	.	.	-1%
CS(=O)(=O)N1CCC[C@@]2(CCN(C(=O)Nc3ccccc3)C2)C1	.	.	-5%	-2%	.
O=c1[nH]c(NNC(=S)NC2CCCCC2)nc2c1C1(CCCC1)Cc1ccccc1-2	-19%	-5%	25µM*	2.8µM*	0%
SMILES	GLP-1R inv ag	GLP1R cytotox	VP16 counter	RORg inh	GLP-1R agonist
CNC(=S)Nc1ccc(C23CC4CC(CC(C4)C2)C3)cc1	?	?	1.3µM*	1.6µM*	3%
CC12CC3(C)CC(C)(C1)CC(C(=O)NC(=S)N1CCOCC1)(C2)C3	5%	9%	?	0.89µM*	1%
COCCSc1nnc(NC(=O)COC)s1	0%	-14%	14%	-32%	-8%
Cc1ccc(NC(=O)Cn2c(=O)c(C(F)(F)F)nc3ccccc32)c(C)c1	5%	-1%	.	.	.
O=C(COc1ccc(Cl)cc1Cl)Nc1nnc(C2=COCCO2)o1	11%	3%	4.5µM*	3.2µM*	-5%
COc1ccc(C(=O)CC(=O)C(=O)Nc2ccc(Cl)cc2)cc1	-15%	1%	13µM*	7.1µM*	7%
CCNNC(=O)C(O)(c1cccc(C)c1)c1cccc(C)c1	18%	-4%	1%	-4%	-13%
COc1ccc(CCNC(=O)CCc2c(C)c3cc4c(C)coc4cc3oc2=O)cc1	13%	1%	.	.	.
Cc1cc(C)cc(NC(=S)N2CCN(c3ccccn3)CC2)c1	-8%	-4%	?	16µM*	3%
CCOc1ccc(/C=C/C(=O)c2cccs2)cc1	.	.	-21%	22µM*	.
O=C(CN1CCCC1)Nc1ccc(NC(=O)Nc2ccccc2Cl)cc1	?	-5%	8%	0%	13%
CCOC(=O)C1CCCN(S(=O)(=O)c2csc(C(N)=O)c2)C1 (stereo not given)	-32%	5%	.	.	.
CCn1c(SCC(=O)Nc2ncc(C(F)(F)F)cc2Cl)nnc1-c1cccc(C)c1	-19%	-7%	?	10µM*	-6%
CN(C)c1ccc(CNc2nc(-c3ccco3)nn2S(=O)(=O)c2ccc3ccccc3c2)cc1	-5%	-11%	.	.	.
Cc1ccc(C)c(N2CCN(C(=O)Cn3c(=O)c4cccn4c4ccc(F)cc43)CC2)c1	6%	15%	.	.	.
CCc1ccc(S(=O)(=O)/N=C2\C=C(Nc3ccc(C(=O)O)cc3)C(=O)c3ccccc32)cc1	-42%	?	?	11µM*	-1%
Cc1ccc(NC(=O)Cc2ccc(-c3ccccc3)cc2)nc1	10µM*	-23%	2%	8%	4%
CNC(=S)N/N=C(\C)c1ccccc1	10µM*	?	16µM*	4µM*	-3%
Cc1cccc2nc(-c3ccccc3)nc(N3CCC(O)(c4ccc(Cl)cc4)CC3)c12	3.5µM*	-3%	-25%	44%	-12%
COc1ccc(-n2cc(-c3ccc(Cl)cc3)[nH]c2=S)cc1	19%	-6%	4%	-42%	4%
Cc1nc(NC(=O)/C=C/c2ccccc2)sc1C(=O)Nc1ccccc1Cl	1%	-3%	?	16µM*	-1%
CCCn1c(-c2ccc(F)cc2)nc2c(NC(C)CN(C)C)nc(C)nc21 (stereo not given)	.	.	-15%	-12%	.
Cc1cc(C)cc(NC(=O)Nc2ccc(-n3ccc(C(F)(F)F)n3)cc2)c1	2.2µM*	?	-9%	29%	0%
Cc1nn(-c2ccccc2)c2sc(-c3n[nH]c(=S)o3)cc12	34%	4%	-10%[0.365 µM]	2.8µM*	17%
O=C(CCCn1c2ccccc2c(=O)c2ccccc21)Nc1cccc(Cl)c1	6.3µM*	148%	.	.	.
O=C(Nc1cc(S(=O)(=O)N2CCCCC2)ccc1Cl)c1ccccc1NS(=O)(=O)c1ccc(F)cc1	2.8µM*	?	5.6µM*	?	-11%
CCOc1cccc(/C=C/c2ccc3cccc(O)c3n2)c1O	?	-17%	?	3.5µM*	?
